# Laboratory results reported in PubChem BioAssay (Tox21).
# “And” between values parts separate entries of the source, which are not always exact repeats. Equal entries are not always repeated. Results filed as inconclusive are left out. A call without a number means that no potency is given here. More than one record can exist for a structure, and the calls need not agree. The source made the active and inactive calls. Unless noted, calls come from the whole dose curve.
# Columns and labels:
# [1] = Nuclear factor erythroid 2-related factor 2/antioxidant responsive element (Nrf2/ARE) small molecule agonists: qHTS cell viability counter screen in human keratinocytes (AID 1919968; active = well fitted curve in the direction sought with a large enough effect in the repeat runs; an effect the other way counts as inactive or inconclusive; note: nearly all actives have a fitted effect of over 55% in size; note: potency is the fitted concentration of half-maximal effect)
# In short: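 HaCaT ARE reporter line, 1,500 cells/well; 5 h settle, 37 C/5% CO2; cpd in DMSO pinned; 23 h exposure; CellTiter-Fluor, 1 h; fluorescence.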
# [2] = Nuclear factor erythroid 2-related factor 2/antioxidant responsive element (Nrf2/ARE) small molecule agonists: luciferase reporter gene qHTS assay in human keratinocytes (AID 1919969); note: nearly all actives have a fitted effect of over 35% in size; note: potency is the fitted concentration of half-maximal effect
# [3] = target: Gonadotropin-releasing hormone receptor (Homo sapiens) (UniProt P30968); assay: Human gonadotropin-releasing hormone receptor (GnRHR) small molecule agonists, calcium flux assay in GnRHR-HEK293 cells (AID 1920063); note: nearly all actives have a fitted effect of over 35% in size
# Gonadotropin-releasing hormone receptor (Homo sapiens), sequence (P30968 whole entry, looked up): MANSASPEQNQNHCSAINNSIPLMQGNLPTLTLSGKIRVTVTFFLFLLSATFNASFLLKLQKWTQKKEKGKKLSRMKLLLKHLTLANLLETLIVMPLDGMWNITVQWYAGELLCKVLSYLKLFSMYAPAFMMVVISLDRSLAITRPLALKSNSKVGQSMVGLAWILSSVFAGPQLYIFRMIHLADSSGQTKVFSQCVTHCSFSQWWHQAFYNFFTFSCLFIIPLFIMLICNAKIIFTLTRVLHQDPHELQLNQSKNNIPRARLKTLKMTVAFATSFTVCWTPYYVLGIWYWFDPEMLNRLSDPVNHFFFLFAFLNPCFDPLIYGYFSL
# In short: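 GnRHR-HEK293, 1500 cells/well, 18 h 37 C/5% CO2; Ca dye 1 h 37 C; cpd pinned (DMSO), agonist mode; kinetic FL 480/540, 3 min, 1 s reads; 15 conc, n=3.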
# [4] = target: KiSS-1 receptor (Homo sapiens) (UniProt Q969F8); assay: Human kisspeptin (KISS1R) small molecule agonists, calcium flux assay in KISS1R-HEK293 cells (AID 1920064; active = well fitted curve in the direction sought with a large enough effect in the repeat runs; an effect the other way counts as inactive or inconclusive)
# KiSS-1 receptor (Homo sapiens), sequence (Q969F8 whole entry, looked up): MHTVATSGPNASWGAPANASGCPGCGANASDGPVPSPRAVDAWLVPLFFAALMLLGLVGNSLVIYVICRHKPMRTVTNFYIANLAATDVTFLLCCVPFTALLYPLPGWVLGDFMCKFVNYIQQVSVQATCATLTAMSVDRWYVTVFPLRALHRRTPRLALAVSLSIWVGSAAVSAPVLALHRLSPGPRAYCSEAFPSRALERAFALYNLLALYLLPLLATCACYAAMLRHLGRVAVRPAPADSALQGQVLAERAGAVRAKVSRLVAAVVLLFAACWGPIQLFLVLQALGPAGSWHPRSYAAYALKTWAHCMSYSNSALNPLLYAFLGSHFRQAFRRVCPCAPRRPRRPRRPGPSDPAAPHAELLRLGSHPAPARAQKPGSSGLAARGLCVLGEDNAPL
# In short: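 Stable human KISS1R HEK293 line; 18 h plating, 37 C/5% CO2; calcium dye 1 h 37 C; compound pin transfer; kinetic fluorescence Ex/Em 480/540, 3 min.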
# [5] = G protein-coupled receptor (GPCR) small molecule agonists, calcium flux assay: HEK293 wild type cell line counter screen (AID 1920065)
# In short: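 Kinetic fluorescence at Ex/Em 480/540, recorded every second over 3 min, served as the read-out after compound addition. Each compound was tested at 15 concentrations in triplicate on cells pre-loaded with calcium dye for 1 h.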
# [6] = p53 small molecule agonists, cell-based qHTS assay with human liver microsomes (AID 1963577);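 note: p53 response element beta-lactamase reporter cells with liver microsomes plus NADPH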
# In short: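 Fluorescence of the beta-lactamase reporter in p53RE-bla cells, detected with LiveBLAzer substrate (2 h, room temperature, dark), served as the read-out after 16 h compound exposure at 37 C with human liver microsomes and NADPH, each 0.5 mg/mL final.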
# [7] = p53 small molecule agonists, cell-based qHTS assay with human liver microsomes: qHTS cell viability counter screen (AID 1963579); note: nearly all actives have a fitted effect of over 45% in size
# In short: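 Cytotoxicity counter screen: p53RE-bla, 4,000 cells/well; 5 h settle, 37 C/5% CO2; cpd + HLM 0.5 mg/mL + NADPH 0.5 mg/mL (final); 16 h, 37 C; CellTiter-Glo, 30 min RT, luminescence.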
# [8] = p53 small molecule agonists, cell-based qHTS assay with rat liver microsomes: qHTS cell viability counter screen (AID 1963580); note: nearly all actives have a fitted effect of over 45% in size
# In short: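 p53RE-bla HCT-116 cells were exposed 16 h at 37 C to compounds with rat liver microsomes (0.5 mg/mL) and NADPH (0.5 mg/mL). Viability was measured in the same wells as ATP content by CellTiter-Glo luminescence.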
# [9] = p53 small molecule agonists, cell-based qHTS assay: qHTS cell viability counter screen (AID 1963581); note: nearly all actives have a fitted effect of over 45% in size
# In short: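 HCT-116 p53RE-bla cells, 4,000/well, plated 5 h before compound pin transfer; 16 h at 37 C; bla substrate 2 h RT; then CellTiter-Glo, 30 min RT, luminescence.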
# [10] = p53 small molecule agonists, cell-based qHTS assay (AID 1963582; active = well fitted activation curve with a large enough effect in the signal ratio in the repeat runs, not every such curve was filed as active; the % refers to the signal ratio)
# In short: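 Reporter line: p53RE-bla. Pre-incubation 5 h, 37 C, 5% CO2; compound (DMSO, pin tool) 16 h, 37 C; B/G FRET substrate 2 h RT; fluorescence intensity read.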
# [11] = target: 5-hydroxytryptamine receptor 2A (Homo sapiens) (UniProt P28223); assay: 5-hydroxytryptamine receptor 2A (HTR2A) small molecule antagonists, cell-based qHTS assay (AID 1963586); note: nearly all actives have a fitted effect of over 45% in size
# 5-hydroxytryptamine receptor 2A (Homo sapiens), sequence (P28223 whole entry, looked up): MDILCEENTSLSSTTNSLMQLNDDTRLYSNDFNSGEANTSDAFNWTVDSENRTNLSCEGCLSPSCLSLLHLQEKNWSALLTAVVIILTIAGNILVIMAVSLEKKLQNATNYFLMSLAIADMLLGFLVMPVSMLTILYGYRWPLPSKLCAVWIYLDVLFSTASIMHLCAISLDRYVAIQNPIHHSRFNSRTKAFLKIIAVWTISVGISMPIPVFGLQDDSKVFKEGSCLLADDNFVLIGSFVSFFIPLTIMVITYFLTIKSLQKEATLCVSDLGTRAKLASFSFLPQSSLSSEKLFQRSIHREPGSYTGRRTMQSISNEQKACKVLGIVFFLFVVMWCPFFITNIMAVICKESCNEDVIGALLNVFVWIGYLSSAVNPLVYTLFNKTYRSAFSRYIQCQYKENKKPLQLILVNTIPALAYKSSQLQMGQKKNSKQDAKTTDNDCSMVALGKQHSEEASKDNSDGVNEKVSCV
# In short: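 Antagonist-mode intracellular calcium assay: DOI (4 nM) added after 5 min compound pre-incubation at room temperature to dye-loaded HTR2A-CHO cells. Fluorescence followed for 3 min, sampled every second.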
# [12] = target: 5-hydroxytryptamine receptor 2A (Homo sapiens) (UniProt P28223); assay: 5-hydroxytryptamine receptor 2A (HTR2A) small molecule agonists, cell-based qHTS assay (AID 1963587); note: nearly all actives have a fitted effect of over 30% in size; note: potency is the fitted concentration of half-maximal effect
# In short: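 CHO cells stably expressing human HTR2A, plated 18 h, loaded with calcium dye 1 h at 37 C. Agonist mode: compounds added and intracellular calcium fluorescence recorded kinetically for 2 min at 1 sec intervals.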
# [13] = target: Muscarinic acetylcholine receptor M1 (Homo sapiens) (UniProt P11229); assay: Cholinergic receptor muscarinic 1 (CHRM1) small molecule antagonists, cell-based qHTS assay (AID 1963588); note: nearly all actives have a fitted effect of over 40% in size; note: potency is the fitted concentration of half-maximal effect
# Muscarinic acetylcholine receptor M1 (Homo sapiens), sequence (P11229 whole entry, looked up): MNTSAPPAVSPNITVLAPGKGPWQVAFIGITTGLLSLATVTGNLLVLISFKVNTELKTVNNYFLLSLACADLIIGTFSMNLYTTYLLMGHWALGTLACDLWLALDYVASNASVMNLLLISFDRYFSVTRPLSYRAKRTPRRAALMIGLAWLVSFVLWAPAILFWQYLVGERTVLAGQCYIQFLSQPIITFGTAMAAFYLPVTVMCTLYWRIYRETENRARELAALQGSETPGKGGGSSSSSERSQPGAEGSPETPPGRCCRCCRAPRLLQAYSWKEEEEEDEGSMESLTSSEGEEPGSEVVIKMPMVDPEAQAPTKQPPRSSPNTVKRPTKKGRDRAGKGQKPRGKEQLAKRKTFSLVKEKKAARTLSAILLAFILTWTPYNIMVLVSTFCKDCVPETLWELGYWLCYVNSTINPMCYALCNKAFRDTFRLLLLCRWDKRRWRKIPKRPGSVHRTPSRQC
# In short: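 CHRM1-CHO calcium-flux assay, antagonist mode. Cells were seeded 18 h, dye-loaded 1 h at 37 C and given compound for 5 min at RT, then acetylcholine was added at 50nM. FDSS fluorescence was read 3 min; 15 concentrations, three runs.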
# [14] = target: Muscarinic acetylcholine receptor M1 (Homo sapiens) (UniProt P11229); assay: Cholinergic receptor muscarinic 1 (CHRM1) small molecule agonists, cell-based qHTS assay (AID 1963589); note: nearly all actives have a fitted effect of over 35% in size
# In short: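 Human M1 in stable CHO line; 18 h plating, 1 h dye load 37 C; cpd added (agonist mode); Ca2+ fluorescence kinetic read, 1 s intervals; 15 conc, 3 runs.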
# [15] = cAMP Responsive Elements (CRE) small molecule agonists, cell-based qHTS assay (AID 1963590)
# In short: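 HEK 293T CRE-bla, 2,000 cells/well, 18 h preincubation 37 C/5% CO2; cpds (DMSO) pinned, 3 h; LiveBLAzer B/G FRET substrate, 2 h RT.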
# [16] = cAMP Responsive Elements (CRE) small molecule antagonists, cell-based qHTS assay (AID 1963591; active = well fitted inhibition curve with a large enough effect in the signal ratio in the repeat runs, not every such curve was filed as active; the % refers to the signal ratio)
# In short: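 Beta-lactamase reporter read by FRET substrate (LiveBLAzer B/G) after 2 h at room temperature. CRE-bla HEK293T cells had received compound plus 0.25 uM (final) NKH477 for 3 h at 37 °C.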
# [17] = target: Beta-2 adrenergic receptor (Homo sapiens) (UniProt P07550); assay: Adrenergic beta2 receptor (ADRB2) small molecule antagonists, cell-based qHTS assay (AID 1963592); note: series mostly up to about 92 µM; nearly all actives have a fitted effect of over 50% in size
# Beta-2 adrenergic receptor (Homo sapiens), sequence (P07550 whole entry, looked up): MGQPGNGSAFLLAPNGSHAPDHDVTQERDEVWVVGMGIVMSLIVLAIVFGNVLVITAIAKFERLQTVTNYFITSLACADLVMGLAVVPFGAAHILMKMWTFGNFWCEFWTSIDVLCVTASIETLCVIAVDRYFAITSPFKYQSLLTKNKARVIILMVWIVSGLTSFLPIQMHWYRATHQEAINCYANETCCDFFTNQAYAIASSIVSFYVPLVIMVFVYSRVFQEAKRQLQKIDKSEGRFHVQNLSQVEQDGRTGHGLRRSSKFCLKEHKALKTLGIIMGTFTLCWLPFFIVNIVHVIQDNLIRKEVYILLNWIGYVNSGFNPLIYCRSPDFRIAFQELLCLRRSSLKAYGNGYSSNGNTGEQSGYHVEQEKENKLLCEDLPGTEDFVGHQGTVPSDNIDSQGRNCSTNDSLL
# In short: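 Cells (CHO, stable ADRB2 overexpression) incubated 18-20hr at 37C; compounds added from DMSO; agonist mix (1nM isoproterenol, 100uM IBMX, 25uM Ro-20-1724) added; 0.5hr RT; d2-cAMP and anti-cAMP-cryptate added; 1hr RT; 665/615 nm read.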
# [18] = target: D(2) dopamine receptor (Homo sapiens) (UniProt P14416); assay: Dopamine D2 receptor (DRD2) small molecule antagonists, cell-based qHTS assay (AID 1963595; active = well fitted inhibition curve with a large enough effect in the signal ratio in the repeat runs, with a control signal flat; the % refers to the signal ratio)
# D(2) dopamine receptor (Homo sapiens), sequence (P14416 whole entry, looked up): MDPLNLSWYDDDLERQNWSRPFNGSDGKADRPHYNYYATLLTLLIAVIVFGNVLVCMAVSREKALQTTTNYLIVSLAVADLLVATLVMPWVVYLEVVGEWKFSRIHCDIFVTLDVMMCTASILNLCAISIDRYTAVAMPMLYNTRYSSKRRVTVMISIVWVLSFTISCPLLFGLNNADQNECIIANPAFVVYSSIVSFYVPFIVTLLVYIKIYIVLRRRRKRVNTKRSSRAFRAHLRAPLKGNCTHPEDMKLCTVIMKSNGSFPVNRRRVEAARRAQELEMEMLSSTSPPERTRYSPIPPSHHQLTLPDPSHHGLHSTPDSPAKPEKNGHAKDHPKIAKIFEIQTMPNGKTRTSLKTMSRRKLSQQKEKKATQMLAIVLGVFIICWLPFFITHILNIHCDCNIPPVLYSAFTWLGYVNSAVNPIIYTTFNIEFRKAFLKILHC
# In short: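 HEK293 cells stably expressing DRD2 were preincubated with 0.1 mM Ro20-1724, then with compound for 10 min at room temperature. Cells were stimulated with 200 nM NKH477 plus 12 nM quinpirole for 30 min, and cAMP was read by HTRF.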
# [19] = target: D(2) dopamine receptor (Homo sapiens) (UniProt P14416); assay: Dopamine D2 receptor (DRD2) small molecule agonists, cell-based qHTS assay (AID 1963594); note: nearly all actives have a fitted effect of over 35% in size
# In short: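 HEK293 cells stably expressing human DRD2, pre-treated with PDE inhibitor Ro20-1724 (0.1 mM final) and compound 10 min at room temperature, then stimulated with NKH477 (200nM […]) for 30 min. cAMP read by HTRF (665/620 nm).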
SMILES,Potency [1],Potency [2],Potency [3],Potency [4],Potency [5],Potency [6],Potency [7],Potency [8],Potency [9],Potency [10],Potency [11],Potency [12],Potency [13],Potency [14],Potency [15],Potency [16],Potency [17],Potency [18],Potency [19]
CC(C)(C)c1cc(C(C)(C)C)c(O)c(C(C)(C)C)c1,inactive and 48.6 µM (active),30.6 µM (active),inactive,inactive,inactive,inactive,inactive,inactive,inactive,inactive,inactive,5.49 µM (active),inactive,inactive,inactive,inactive,inactive,inactive,
CCCCCCCCCCCCCCC(=O)O,inactive,inactive,inactive,inactive,inactive,inactive,inactive,inactive,inactive,inactive,inactive,inactive,inactive,inactive,inactive,inactive,inactive,inactive,inactive
CCC(=O)CC,inactive,inactive,inactive,inactive,inactive,inactive,inactive,inactive,inactive,inactive,inactive,inactive,inactive,inactive,inactive,inactive,inactive,inactive,inactive
Cc1ccccc1S(N)(=O)=O,inactive,inactive,inactive,inactive,inactive,inactive,inactive,inactive,inactive,inactive,inactive,inactive,inactive,inactive,inactive,inactive,inactive,inactive,inactive
C=CCOc1cc(Cl)ccc1C(=O)NCCN(CC)CC,inactive,inactive,inactive,inactive,inactive,inactive,inactive,inactive,inactive,inactive,inactive,inactive,4.6 µM (active),inactive,inactive,inactive,inactive,,inactive
O=Cc1cccc([N+](=O)[O-])c1,inactive,inactive,inactive,inactive,inactive,inactive,inactive,inactive,inactive,inactive,inactive,inactive,inactive,inactive,inactive,,inactive,,inactive
CCCCCCOC(=O)CC,inactive,inactive,inactive,inactive,inactive,inactive,inactive,inactive,inactive,inactive,inactive,,inactive,,inactive,inactive,inactive,inactive,inactive
